Compound activity as filed in PubChem BioAssay.
FH mod: Identification of activators of human fumarate hydratase by quantitative high-throughput screening | FH coupled MDH/diaphorase resazurin fluorescence, 15 min | Potency, µM (series often up to 79.9 µM), without a hit: at the top dose activity change, negative = inhibition, hits mostly inhibitors | actives 0.22% (n = 54,000) | AID 1347055, 2019; note: potency is the fitted concentration of half-maximal effect; % is set by controls: 0 for no effect and ±100 for the full control effect; the screen sought activators but most active calls are inhibition curves; nearly all actives have a fitted effect of over 45% in size
NTMT1 inhibitor: Primary qHTS for Inhibitors of N-terminal methyltransferase 1 (NTMT1): MTaseGlo Assay; N-terminal Xaa-Pro-Lys N-methyltransferase 1 (Homo sapiens), Q9BV86; NTMT1 MTase-Glo SAH luminescence, purified enzyme; AID 1645870, 2021; Potency, µM (series often up to 114 µM), for inactives: top-dose activity change, negative = inhibition, most hits filed as inhibitors; actives 2.5% (n = 59,000);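 note: potency is the fitted concentration of half-maximal effect; plate controls were DMSO vehicle for no effect and no enzyme for full effect; nearly all actives have a fitted effect of over 65% in size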
CLK4 inh-1: Confirmation Assay for Inhibitors of CDC-like Kinase 4 (Kinase-Glo Assay): SAR round 2 | recombinant Clk4, Kinase-Glo ATP luminescence, 4.5 h | actives 90% (n = 90) | shares compounds with NTMT1 inhibitor | Potency, µM (titrated, usually from 76.9 µM), inactives show top-dose activity, negative = inhibition, actives largely listed as inhibitors | AID 493204, 2011
CLK4 inh-2: Kinase Inhibition Study on Inhibitors of CDC-like Kinase 4 (Reaction Biology data): SAR round 2; actives 100% (n = 65); Reaction Biology kinase assay, 10 uM ATP; shares compounds with NTMT1 inhibitor; Potency, µM, most hits filed as inhibitors; AID 504421, 2011; calls by dose curve
DYRK1A inh: Kinase Inhibition Study on Inhibitors of Dyrk1a (Reaction Biology data). shares compounds with NTMT1 inhibitor. Reaction Biology kinase assay, 10 uM ATP. Potency, µM, most hits filed as inhibitors. actives 90% (n = 65);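 active = compounds that showed inhibition of Dyrk1a and received a fitted potency; inactive = compounds that showed no inhibition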
CLK2 RBC: Kinase Inhibition Study on Inhibitors of CDC-like Kinase 2 (Reaction Biology data); shares compounds with NTMT1 inhibitor; Reaction Biology kinase assay, 10 uM ATP; Potency, µM, most hits filed as inhibitors; actives 90% (n = 65); AID 504427, 2011;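 active = compound that inhibits Clk2 kinase in the dose series, with an IC50 potency reported; inactive = no inhibition seen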
Target sequence (P49760 whole entry, looked up): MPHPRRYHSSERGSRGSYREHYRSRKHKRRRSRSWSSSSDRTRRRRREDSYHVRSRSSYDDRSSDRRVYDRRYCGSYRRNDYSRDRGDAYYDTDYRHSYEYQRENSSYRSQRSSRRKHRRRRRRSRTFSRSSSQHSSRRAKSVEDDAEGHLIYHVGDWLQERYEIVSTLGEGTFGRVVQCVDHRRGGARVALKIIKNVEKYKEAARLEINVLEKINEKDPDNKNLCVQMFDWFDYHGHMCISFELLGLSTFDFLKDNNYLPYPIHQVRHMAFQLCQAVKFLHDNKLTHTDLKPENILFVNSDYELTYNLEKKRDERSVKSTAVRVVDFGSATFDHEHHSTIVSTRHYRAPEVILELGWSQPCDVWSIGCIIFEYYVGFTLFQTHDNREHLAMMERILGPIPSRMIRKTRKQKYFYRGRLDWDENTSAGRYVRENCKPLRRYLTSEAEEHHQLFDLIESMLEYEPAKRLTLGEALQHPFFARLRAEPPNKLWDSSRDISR
CLK3 RBC: Kinase Inhibition Study on Inhibitors of CDC-like Kinase 3 (Reaction Biology data); shares compounds with NTMT1 inhibitor; recombinant CLK3 kinase assay, 10 uM ATP; Potency, µM, hits mostly inhibitors; actives 40% (n = 65);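 active = compounds that inhibited Clk3 enough in the ten-dose series to give a half-maximal potency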
DYRK1B inh: Kinase Inhibition Study on Inhibitors of Dyrk1b (Reaction Biology data); shares compounds with NTMT1 inhibitor; Recombinant Dyrk1b kinase assay, 10 uM ATP; Potency, µM, actives largely listed as inhibitors; actives 80% (n = 65); AID 504429, 2011;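 active = compounds whose dose response shows an inhibitor phenotype against the kinase Dyrk1b; inactive = compounds showing no inhibitor phenotype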
CLK1 inh: Kinase Inhibition Study on Inhibitors of CDC-like Kinase 1 (Reaction Biology data); shares compounds with NTMT1 inhibitor; recombinant Clk1 kinase assay, 10 uM ATP; Potency, µM, most hits filed as inhibitors; actives 90% (n = 65); AID 504430, 2011;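 active = compounds that block the splicing kinase Clk1 enough to give a fitted half-inhibition concentration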
Sfp qHTS opt: qHTS Assay for Inhibitos of Bacillus subtilis Sfp phosphopantetheinyl transferase (PPTase): Chemistry Optimization Followup. actives 78% (n = 230). shares compounds with NTMT1 inhibitor. purified Sfp PPTase enzyme activity, qHTS. Potency, µM (doses to about 114 µM), without a hit: at the highest dose activity change, negative = inhibition, actives largely listed as inhibitors
Bsub HM489 growth: qHTS for Inhibitos of Bacillus subtilis Sfp phosphopantetheinyl transferase (PPTase): Chemistry Optimization Followup in B. Subtilis HM489; Potency, µM (doses to about 114 µM), without a hit: at the highest dose activity change, negative = inhibition, usual class: inhibitors; B. subtilis HM489 (acpS-) growth, BacTiter-Glo, 5 h; shares compounds with NTMT1 inhibitor; actives 50% (n = 220)
Sfp gel opt: Gel-Based Assay for Inhibitos of Bacillus subtilis Sfp phosphopantetheinyl transferase (PPTase): Chemistry Optimization Followup; AID 540355, 2011; shares compounds with NTMT1 inhibitor; actives 54% (n = 220); purified Sfp PPTase, gel-based product detection; Potency, µM (titrated, usually from 250 µM), for the others: top-dose activity change, negative = inhibition, most hits filed as inhibitors
Sfp inh SAR2: qHTS Assay for Inhibitors of Bacillus subtilis Sfp phosphopantetheinyl transferase (PPTase): SAR Round 2; actives 87% (n = 230); purified Sfp enzyme, PPTase activity, qHTS; shares compounds with NTMT1 inhibitor; Potency, µM (titrated, usually from 57.1 µM), for inactives: top-dose activity change, negative = inhibition, hits mostly inhibitors
HSD17B4 counter: Extended Characterization of HPGD Inhibitors: Counterscreen Against HSD17b4. actives 10% (n = 230). purified HSD17B4, estradiol/NAD+, NADH fluorescence. Potency, µM (top dose mostly 57.1 µM), inactives show top-dose activity change, negative = inhibition, hits mostly inhibitors. shares compounds with NTMT1 inhibitor. AID 743187, 2013
ALDH1A1 counter: Extended Characterization of HPGD Inhibitors: Counterscreen Against ALDH1A1. recombinant ALDH1A1, NADH fluorescence, propionaldehyde/NAD+. shares compounds with NTMT1 inhibitor. AID 743195, 2013. Potency, µM (doses to about 57.1 µM), for the others: at the highest dose activity change, negative = inhibition, actives largely listed as inhibitors. actives 93% (n = 230)
NNMT inh: Counterscreen qHTS for Inhibitors of N-terminal methyltransferase 1 (NTMT1): NNMT MTaseGlo assay; shares compounds with NTMT1 inhibitor; Potency, µM (titrated, usually from 57.1 µM), for inactives: top-dose activity, negative = inhibition, most hits filed as inhibitors; actives 10% (n = 120); NNMT MTase-Glo luminescence, SAH detection
* hit, by the source's call; [ ] = remark or other dose. Shown is part of a subset that was picked to be rich in hits. Unless noted, calls come from the whole dose curve; as a rule, active = well fitted curve in the direction sought with a large enough effect; inconclusive = small, poorly fitted or top-dose-only effect, or another doubt; inactive = no such curve, though single readings can be large; an effect the other way counts as inactive or inconclusive.

For OCc1ccc(-c2ccc3ncnc(NCC4CCCO4)c3c2)o1 (stereo unspecified) the results were CLK4 inh-2 13.1*, DYRK1A inh inactive, CLK2 RBC inactive, CLK3 RBC inactive, DYRK1B inh 45µM* and CLK1 inh 50µM*.
Screening O=C([C@@H](Cc1ccc(O[S+](=O)([O-])c2ccccn2)cc1)N[S+](=O)([O-])c1cccc2cccnc12)N1CCN(c2ccccc2)CC1 returned NTMT1 inhibitor 2.6%.
`C=C1C2CCC3CC2(CC(O)C2(O)C1CC(OC1OC(CO)C(O)C(O)C1O)C2(C)C)CC3(C)O` (stereo unspecified) gave FH mod -1.4%[53.3 µM] and NTMT1 inhibitor -1.6%[29.8 µM].
Screening Cc1cc(-c2nnc3n2CCCCC3)c(C)n1-c1ccncc1 returned NTMT1 inhibitor 4.3%[57.5 µM].
`Cc1cc(C)nc(NC(=S)N2CCN(c3ccc(N4CCCC4)nn3)CC2)c1` gave NTMT1 inhibitor inconclusive, Sfp qHTS opt inconclusive, Bsub HM489 growth inconclusive, Sfp gel opt 12.6µM*, Sfp inh SAR2 5.76µM*, HSD17B4 counter 27.1µM* and ALDH1A1 counter 19.2µM*.
Screening Cc1cc(C)nc(NC(=S)N2CCN(c3ccc(NS(C)(=O)=O)nn3)CC2)c1 returned NTMT1 inhibitor -25.8%[57.5 µM], Sfp qHTS opt inconclusive, Bsub HM489 growth 0.4%, Sfp gel opt inconclusive, Sfp inh SAR2 4.57µM*, HSD17B4 counter -20.8% and ALDH1A1 counter 24.1µM*.
For O=C(O)c1ccc(-c2ccc3ncnc(NCC4CCCO4)c3c2)o1 (stereo unspecified) the results were NTMT1 inhibitor -4.4%, CLK4 inh-1 0.823µM*, CLK4 inh-2 3.43*, DYRK1A inh 30.4µM*, CLK2 RBC 20µM*, CLK3 RBC inactive, DYRK1B inh 12.1µM* and CLK1 inh 44µM*.
`CCCNc1ccc2ncc(-c3ccc4[nH]ncc4c3)n2n1` gave FH mod -9.0%, NTMT1 inhibitor 28.2µM* and NNMT inh 14.1µM*.
For COC(=O)C12C(=O)C(C)=C(O)C1(C)C(C)=CC1C34CCC(OC3=O)C(C)(C)C4CCC12C (stereo unspecified) the results were FH mod 9.3%[53.3 µM] and NTMT1 inhibitor 11.8%[29.8 µM].
Screening O=C(O)c1ccc(-c2ccc3ncnc(NCc4nccs4)c3c2)o1 returned NTMT1 inhibitor -0.3%[57.5 µM], CLK4 inh-1 0.923µM*, CLK4 inh-2 1.93*, DYRK1A inh 40.6µM*, CLK2 RBC 27.4µM*, CLK3 RBC inactive, DYRK1B inh 18µM* and CLK1 inh 39.1µM*.
Cn1cncc1C(N)(c1ccc(Cl)cc1)c1ccc2c(c1)c(-c1cccc(Cl)c1)cc(=O)n2C (stereo unspecified) was read as FH mod -2.7% and NTMT1 inhibitor inconclusive.
